# Assay outcomes deposited in PubChem BioAssay by National Center for Advancing Translational Sciences (NCATS).
# PLK1 PBD block = PLK1 (human) polo-box domain binding inhibition | P53350 | Plk1 PBD binding of FITC phosphopeptide, fluorescence polarization | Potency, µM, actives largely listed as inhibitors | 360,000 compounds, 2.8% hits; note: series mostly up to about 57 µM; nearly all actives have a fitted effect of over 65% in size
# VDR inh = blocks the human vitamin D receptor; VDR-SRC2-3 peptide fluorescence polarization, 2 h; P11473; Potency, µM, usual class: inhibitors; 400,000 compounds, 0.93% hits
#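 Signal is fluorescence polarization, reporting how far test compounds block the interaction of VDR with the SRC2-3 coregulator peptide after a 2 h room-temperature incubation.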
# Tb PFK block = T. brucei PFK enzyme inhibition | O15648 | T. brucei PFK, ADP-Glo luminescence | Potency, µM (doses to about 57.5 µM), usual class: inhibitors | 330,000 compounds, 0.17% hits | AID 485367; note: nearly all actives have a fitted effect of over 60% in size
# Target sequence (O15648 whole entry, looked up): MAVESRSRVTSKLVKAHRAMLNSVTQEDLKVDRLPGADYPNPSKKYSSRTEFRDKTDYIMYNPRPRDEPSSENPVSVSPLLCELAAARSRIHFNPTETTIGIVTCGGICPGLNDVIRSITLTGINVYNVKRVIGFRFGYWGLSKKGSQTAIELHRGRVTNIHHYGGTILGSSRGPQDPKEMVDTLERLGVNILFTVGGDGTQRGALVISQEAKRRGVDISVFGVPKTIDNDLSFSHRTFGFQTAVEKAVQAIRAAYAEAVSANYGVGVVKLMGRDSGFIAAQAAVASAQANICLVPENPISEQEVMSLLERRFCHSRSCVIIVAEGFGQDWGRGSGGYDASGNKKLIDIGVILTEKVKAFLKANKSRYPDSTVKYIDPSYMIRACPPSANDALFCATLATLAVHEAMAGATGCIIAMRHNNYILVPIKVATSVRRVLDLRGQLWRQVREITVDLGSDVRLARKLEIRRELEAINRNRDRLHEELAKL
#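 Activity is normalized to no-enzyme wells (full inhibition) and 1.25 nM enzyme wells (no inhibition). Reaction: 0.5 mM F6P, 0.1 mM ATP, 45 min RT, ADP-Glo luminescence; concentration-response curves fitted and classed by quality.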
# ASM inhibitor = blocks human secretory acid sphingomyelinase. Potency, µM (titrated, usually from 57.5 µM), actives largely listed as inhibitors. placental ASM, HMU-PC fluorogenic substrate, 60 min. P17405. 340,000 compounds, 0.006% hits
#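 HMU-PC0 cleavage (9 uM final) by human placental ASM, 60 min at 37 °C following 10 min compound exposure at RT; stopped at pH 10, fluorescence Ex 386/Em 447 nm.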
# Pin1 inh = human Pin1 inhibition; AID 504891; Potency, µM (highest dose often 115 µM), hits mostly inhibitors; Pin1 FP peptide displacement, HiFluor488, 10 min; 390,000 compounds, 0.009% hits; Q13526; active = well fitted inhibition curve with a large enough effect in the polarisation, with a control signal flat, not every such curve was filed as active; inconclusive = small, poorly fitted or top-dose-only effect, or effect the other way, or a change in a side signal; inactive = no such curve, though single readings can be large or run the other way; the % refers to the polarisation
# Target sequence (Q13526 whole entry, looked up): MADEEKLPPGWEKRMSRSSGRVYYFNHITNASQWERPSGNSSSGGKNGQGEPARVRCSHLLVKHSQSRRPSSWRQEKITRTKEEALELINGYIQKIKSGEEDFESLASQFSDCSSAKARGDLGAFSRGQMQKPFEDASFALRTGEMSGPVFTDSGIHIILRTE
# TDP1 block = blocks human tyrosyl-DNA phosphodiesterase 1; recombinant TDP1, AlphaScreen DNA substrate cleavage; AID 485290; 350,000 compounds, 0.28% hits; Q9NUW8; Potency, µM (doses to about 130 µM), actives largely listed as inhibitors; note: nearly all actives have a fitted effect of over 40% in size
#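 Recombinant E. coli-expressed Tdp1 (1 nM) preincubated with compound 15 min at RT, then 5'-biotin/3'-phosphotyrosine-FITC DNA substrate (15 nM) added for 5 min. AlphaScreen beads (10 ug/ml) added, 10 min RT; tyrosine-FITC cleavage read as signal loss.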
# Hits are given with their value; n = inactive; u = inconclusive; x = no result shown; [ ] = dose if it differs, or a comment. The list is not random: actives were taken first. Their share in the collection is about 3.1%. Unless noted, calls come from the whole dose curve; as a rule, active = well fitted curve in the direction sought with a large enough effect; inconclusive = small, poorly fitted or top-dose-only effect, or another doubt; inactive = no such curve, though single readings can be large; an effect the other way counts as inactive or inconclusive.
SMILES,PLK1 PBD block,VDR inh,Tb PFK block,ASM inhibitor,Pin1 inh,TDP1 block
CCCCN1CC(c2nc3ccccc3n2CCCCOc2cccc(C)c2C)CC1=O (stereo unspecified),x,n,x,x,n,n
COC(=O)/C=c1/s/c(=C(/C#N)C(=O)N2CCCCC2)n(-c2ccccc2)c1=O,n,u,n,n,n,n
CCOC(=O)c1c(NC(=O)CSc2nc(-c3ccc(OC)cc3)cc(C(F)(F)F)n2)sc(C)c1C,x,79µM,x,x,n,n
CCCCc1nc2c(c3c1C[C@H](C)OC3)CN(C(=O)c1cc(I)ccc1F)CC2,x,x,x,x,x,n[12.3 µM]
COc1ccc(-n2cc(C(=O)NC(C)c3ccccc3)c3ccccc3c2=O)cc1 (stereo unspecified),x,n,x,x,n,n
COc1ccccc1CNC(=O)CC(C)C,12µM,u,n,n,n,n
CCn1c(=O)cc(OCC(=O)NCCC(C)C)c2ccccc21,n,n,n,n,n,n
COC(=O)c1ccc2c(=O)n(CCCCCC(=O)N3CCN(c4ccccc4)CC3)c(=O)[nH]c2c1,30µM,u,n,n,n,n
CC(CSc1n[nH]c(=S)s1)c1ccccc1 (stereo unspecified),u,n,x,n,n,x
Cc1[nH][nH]c(=O)c1[C@@H](c1ccccc1[N+](=O)[O-])C(C#N)C#N,23.8µM,u,n,n,n,n
O=C1/C(=C\c2ccc(Cl)c(Cl)c2)CN(C(=O)CCN2CCOCC2)C/C1=C/c1ccc(Cl)c(Cl)c1,n,3.2µM,x,u,n,x
COc1ccc(/C=C2/CCCC(CN(C)C)C2=O)cc1 (stereo unspecified),24µM,u,x,n,n,x
CCCN1C(=O)c2[nH]nc(-c3ccccc3O)c2C1c1cccc(OCc2ccccc2)c1 (stereo unspecified),x,n,x,x,n,n
Cc1ccc(-c2ccc(/C=N/NC(N)=S)o2)cc1,6µM,89µM,n,n,n,x
Cc1nn(C)c2c1c(C(F)(F)F)cc(=O)n2CC(=O)NCc1ccccc1Cl,x,n,x,x,n,n
O=c1c2ccccc2nc2sc(Nc3ccc(Sc4ccccc4)cc3)nn12,x,x,x,x,n,x
CC1Cc2cc(S(=O)(=O)NCc3ccc(F)cc3)ccc2N1C(=O)C1CCC1 (stereo unspecified),x,n,x,x,n,n
CCN1CCCC1Cn1c(-c2ccccc2)nc2c(N(CCOC)CCOC)nc(C)nc21 (stereo unspecified),x,x,x,x,x,n
Cc1ccc(S(=O)(=O)C(CNS(=O)(=O)c2ccc(F)c(C(F)(F)F)c2)c2ccco2)cc1 (stereo unspecified),x,n,x,x,n,n
FB(F)F,x,x,x,x,x,n
CC(C)C[C@@H](CNCC(=O)[C@H](Cc1c[nH]c2ccccc12)NC(=O)c1[nH]cnc1C(=O)N[C@@H](C)CN)NC(=O)c1nc[nH]c1C(=O)N[C@@H](CC(=O)O)C(=O)O,27µM,u,x,n,n,x
Cc1[nH]n(-c2ccccc2)c(=S)c1C=Nc1ccc([N+](=O)[O-])cc1,2.7µM,40µM,u,n,n,n
O=C(CCC(=O)N/N=C/c1cc(Cl)cc(Cl)c1O)NCc1ccccc1,9.47µM,u,n,n,n,n
CCOC(=O)C1=C(O)C(=O)N(c2ccc(S(N)(=O)=O)cc2)C1c1ccc([N+](=O)[O-])cc1 (stereo unspecified),29.9µM,n,n,n,n,n
Oc1ccc(/C=N/N2CCOCC2)c(O)c1O,9.5µM,u,n,n,u,u
SMILES,PLK1 PBD block,VDR inh,Tb PFK block,ASM inhibitor,Pin1 inh,TDP1 block
O=C(COc1ccccc1)Nc1cc(Cl)ccc1Cl,n,n,n,n,n,x
COc1ccccc1CNC(=O)CCC1N=C2c3ccccc3N=C(SCc3ccc(C)cc3C)N2C1=O (stereo unspecified),x,n,x,x,n,n
CCn1ccc2c(OCC(=O)Nc3ccccc3C(F)(F)F)cccc2c1=O,x,n,x,x,n,n
COC(CNC(=O)c1cccnc1)OC,n,n,n,n,n,n
Cc1ccc(C(=O)COC(=O)COc2ccccc2[N+](=O)[O-])s1,n,n,n,n,n,n
CNc1cccc(S(=O)(=O)N2CCN(S(=O)(=O)c3ccc4c(c3)OCCO4)CC2)c1,x,x,x,x,n,n
CC(c1ccccc1)N1C(=O)/C(=C/c2ccncc2)SC1=S (stereo unspecified),n,45µM,n,n,n,x
Clc1ccc2c(SCC3CO3)c3ccccc3nc2c1 (stereo unspecified),n,40µM,x,n,n,x
O=C1NC(=S)S/C1=C\c1cc2ccccc2nc1N1CCCCC1,11µM,n,n,n,n,n
CCOC(=O)c1sc(NC(=O)C2CC=CCC2C(=O)O)nc1C (stereo unspecified),n,n,n,n,n,22.4µM
CC(=O)C1=C(O)C(=O)N(c2ccc(C)cc2)C1c1ccc([N+](=O)[O-])cc1 (stereo unspecified),26.7µM,n,n,n,n,n
COc1cc(-c2nn3c(COc4ccccc4)nnc3s2)cc(OC)c1OC,27µM,u,n,n,n,n
CCSc1nnc(NC(=O)C2CCCCC2)s1,n,n,n,n,n,n
CCN(CC)C(=O)c1sc(NC(=O)C(C)Sc2nc(-c3ccccc3)cc(C(F)(F)F)n2)c(C(=O)OC)c1C (stereo unspecified),x,35µM,x,x,n,n
C=CCOc1cccc(CNCCCN2CCOCC2)c1,n,n,n,n,n,n
CSC1=C(C#N)C(=O)NC(c2ccccc2O)S1 (stereo unspecified),2.12µM,n,n,n,n,x
N#Cc1c(SCC(=O)Nc2nc3ccccc3s2)sc2c(O)cc(=O)[nH]c12,23.8µM,n,n,n,u,x
CC(=O)N1CC=C2C(C#N)=C(N)C(C#N)(C#N)C(CCc3ccccc3)C2C1 (stereo unspecified),27µM,u,n,n,u,n
Cc1cc(/C=C(\C#N)C(=O)O)c(C)n1CC1CCCO1 (stereo unspecified),3µM,u,n,n,n,n
C=CCn1c(SCC(=O)NCc2ccc3c(c2)OCO3)nc2scc(-c3ccccc3)c2c1=O,n,n,n,n,n,n
CCCN1CNc2c(c(=O)[nH]c(=S)n2CCC(C)C)C1,x,n,x,x,n,n
[S-]C(=Nc1ccc(Cl)cc1)N[n+]1ccccc1,17µM,u,n,n,n,n
COC(=O)c1ccn(CSc2cc(Cl)ccc2Cl)n1,24µM,n,n,n,n,n
CC(C)C[C@H](NC(=O)[C@H](C)NC(=O)CNC(=O)[C@H](CCCCN)NC(=O)[C@H](CCCN=C(N)N)NC(=O)[C@H](C)NC(=O)[C@H](Cc1ccccc1)NC(=O)[C@@H](N)CCCN=C(N)N)C(=O)N[C@@H](CCCN=C(N)N)C(=O)N[C@@H](CCC(N)=O)C(=O)N[C@@H](CCCCN)C(=O)N[C@@H](CC(N)=O)C(=O)N[C@H](C(N)=O)C(C)C,x,n,x,x,x,n
CC(C)N1CSC(=S)N(Cc2ccccc2)C1,u,79.4µM,n,n,n,n
SMILES,PLK1 PBD block,VDR inh,Tb PFK block,ASM inhibitor,Pin1 inh,TDP1 block
O=C(O)c1cccc(NC(=O)c2cn(-c3ccccc3)nc2-c2ccc([N+](=O)[O-])cc2)c1,n,n,n,n,u,n
O=C(O)c1ccc(N2C(=O)CC(N3C(=O)/C(=C/c4ccc(Cl)cc4)SC3=S)C2=O)cc1 (stereo unspecified),26.7µM,u,n,n,n,n
CCN(CC)C(=O)CSc1nc2ccsc2c(=O)n1CCCC(=O)NCCc1ccc(S(N)(=O)=O)cc1,3.77µM,u,n,n,n,n
S=c1[nH]nc(-c2ccc(Cl)cc2Cl)n1-c1ccc2c(c1)OCCO2,27µM,n,n,n,n,n
CCCNC(=O)c1ccc(Cn2c(=S)[nH]c3c([nH]c4ccc(OC)cc43)c2=O)cc1,n,n,n,n,n,n
COC(=O)c1cc(=O)n(CCc2ccccc2F)c(=Nc2ccc(F)c(Cl)c2)s1,n,n,n,n,n,n
CC(=O)c1cnc(N(C)C)s1,n,n,n,n,n,n
